High-throughput results deposited in PubChem by National Center for Advancing Translational Sciences (NCATS).
S16 F2sN tox = toxic to S16 Pmp22-F2sN Schwann cells. AID 1508642. S16 Pmp22-F2sN Schwann cells viability, CellTiter-Glo, 24 h. 0.48% of 43,000 active. Potency, µM (top dose mostly 57.5 µM), without a hit: top-dose activity change, negative = cytotoxicity, hits mostly cytotoxic; also: potency is read from the fitted curve at half-maximal effect; % is scaled to controls: 0 for no effect and ±100 for the full control effect; nearly all actives have a fitted effect of over 65% in size
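S16 Pmp22-F2sN Schwann cells (500-1,000/well) in phenol-red-free DMEM with 10% FBS received 23 nL compound by pin tool for 24 h at 37 °C. Viability was then read as CellTiter-Glo luminescence after 15 min at room temperature.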
p53null 39C kill = selectivity test: cytotoxicity in p53 null cells, nonpermissive temperature. 0.97% of 55,000 active. H1299 p53-null (neo) cells, 39C, ATPlite viability, 24 h. Potency, µM (series often up to 46.1 µM), for the others: at the top dose activity, negative = cell killing, usual class: cytotoxic;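 also: potency is read from the fitted curve at half-maximal effect; 0% = DMSO only and -100% = full killing by 100 µM tamoxifen; nearly all actives have a fitted effect of over 50% in size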
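Temperature-shift cytotoxicity format: compound titrations on p53-null or A138V-expressing H1299 cells held 24 hr at 39C, cell ATP then measured, AC50 from Hill model.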
SKOV3 invasion = ovarian cancer metastasis inhibition, 3D TME model; Potency, µM (titrated, usually from 45.8 µM), inactives show at the top dose activity change, negative = inhibition, usual class: inhibitors; AID 1963576; 0.1% of 46,000 active; SKOV3ip1-GFP adhesion/invasion on 3D omental model, fluorescence;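 also: potency is read from the fitted curve at half-maximal effect; plate controls were DMSO wells for no effect and tomatine positive control wells for full effect; nearly all actives have a fitted effect of over 65% in size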
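Adhesion/invasion was scored as fixed GFP-labeled SKOV3ip1 cell counts (488/509 nm), normalized to DMSO and tomatine controls. Cancer cells in serum-free medium, with four compound doses (0.36-46 umol/L), sat 2 hr at RT then 16 hr at 37 C on a 48 hr fibroblast/mesothelial/ECM culture.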
PMP22 txn = modulates PMP22 transcription in S16 Schwann cells; 2% of 43,000 active; AID 1508649; S16 Pmp22-F2sN Schwann cells (luciferase reporters placed in the Pmp22 gene), FLuc/NLuc coincidence luminescence, 24 h; Potency, µM (titrated, usually from 57.5 µM), for the others: top-dose activity change, negative = inhibition, usual class: inhibitors; active = clear falling dose curves in both reporters; inconclusive = both reporters move, but less clearly or upward; inactive = either reporter flat; the % is the NLuc reporter signal; also: potency is read from the fitted curve at half-maximal effect; % is scaled to controls: 0 for no effect and ±100 for the full control effect
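Transcriptional readout in edited S16(c9) cells: two luciferases reported from the Pmp22 locus, measured in turn after 24 h compound incubation.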
p53null 32C kill = selectivity test: cytotoxicity in p53 null cells, permissive temperature; 0.62% of 55,000 active; H1299-neo p53 null cells, ATP luminescence, 24 h, 32C; Potency, µM (doses to about 46.1 µM), for inactives: top-dose activity change, negative = cytotoxicity, actives largely listed as cytotoxic;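 also: potency is read from the fitted curve at half-maximal effect; 0% = DMSO only and -100% = full killing by 100 µM tamoxifen; nearly all actives have a fitted effect of over 55% in size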
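We seeded p53-null H1299-neo cells, incubated them overnight at 37C, and added compounds across a range up to 46 uM. After 24 hours at 32C, ATP reagent was applied for 20 min at room temperature and luminescence recorded.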
pS6 MEF inh = inhibitors of mTORC1 signaling in Tsc2-/- p53-/- MEF cells | Tsc2-/- p53-/- MEF, phospho-rpS6 immunofluorescence/PI, 24 h | Potency, µM (top dose mostly 38.3 µM), inactives show at the top dose activity change, negative = inhibition, actives largely listed as inhibitors | 0.78% of 44,000 active;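 also: potency is read from the fitted curve at half-maximal effect; plate controls were DMSO for no effect and rapamycin for full effect; nearly all actives have a fitted effect of over 50% in size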
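Compounds act on Tsc2-/-, p53-/- fibroblasts carrying an empty vector for 24 h before fixation and dual staining for phospho-S6 and DNA (propidium iodide). Values are percentages of cells above a rapamycin-defined pS6/PI threshold.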
NLuc sat counter = counter-screen for PMP22 expression modulators: NanoLuc inhibition, saturating substrate; shares compounds with PMP22 txn; Secreted NLuc enzyme (filtered S16 cell medium), Nano-Glo luminescence; Potency, µM (doses to about 57.5 µM), for the others: top-dose activity change, negative = inhibition, actives largely listed as inhibitors; 4% of 690 active; AID 1508638; also: potency is read from the fitted curve at half-maximal effect; % is scaled to controls: 0 for no effect and ±100 for the full control effect
NLuc Km counter = NanoLuc inhibition at Km substrate, PMP22 artifact check. AID 1508639. Potency, µM (doses to about 57.5 µM), inactives show at the top dose activity change, negative = inhibition, actives largely listed as inhibitors. secreted NLuc enzyme, coelenterazine luminescence, Km conditions. shares compounds with PMP22 txn. 5% of 690 active; also: potency is read from the fitted curve at half-maximal effect; % is scaled to controls: 0 for no effect and ±100 for the full control effect
FLuc ctr PMP22 = counter-screen for PMP22 expression modulators: firefly luciferase inhibition; shares compounds with PMP22 txn; 690 tested, under 10 active; Potency, µM (titrated, usually from 57.5 µM), for inactives: at the highest dose activity, negative = inhibition, hits mostly inhibitors; purified P. pyralis FLuc, luminescence, 10 min; also: % of control where 0% means no effect
Target sequence (P08659 whole entry, looked up): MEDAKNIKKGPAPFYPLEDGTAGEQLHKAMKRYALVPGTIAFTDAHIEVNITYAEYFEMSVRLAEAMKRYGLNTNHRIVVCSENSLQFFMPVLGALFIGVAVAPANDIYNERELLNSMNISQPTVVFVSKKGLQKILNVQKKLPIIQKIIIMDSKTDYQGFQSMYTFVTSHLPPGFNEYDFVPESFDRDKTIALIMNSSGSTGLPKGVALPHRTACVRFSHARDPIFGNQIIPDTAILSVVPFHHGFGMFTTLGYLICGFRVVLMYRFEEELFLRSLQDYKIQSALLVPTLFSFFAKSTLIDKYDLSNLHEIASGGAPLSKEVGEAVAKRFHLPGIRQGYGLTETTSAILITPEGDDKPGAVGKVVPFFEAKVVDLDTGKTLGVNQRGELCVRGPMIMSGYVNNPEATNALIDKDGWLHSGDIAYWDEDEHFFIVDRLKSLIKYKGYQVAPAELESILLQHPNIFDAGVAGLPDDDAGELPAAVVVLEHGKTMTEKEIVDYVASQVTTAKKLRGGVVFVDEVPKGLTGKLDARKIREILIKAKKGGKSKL
S16 F2sN tox cnf = S16 Schwann cell cytotoxicity, confirmatory; AID 1508641; 7% of 690 active; Potency, µM (top dose mostly 57.5 µM), without a hit: at the highest dose activity change, negative = viability loss, usual class: cytotoxic; S16 Schwann cells viability, CellTiter-Glo ATP luminescence, 24 h; shares compounds with PMP22 txn; also: potency is read from the fitted curve at half-maximal effect; % is scaled to controls: 0 for no effect and ±100 for the full control effect
PMP22 txn cnf = confirmation of modulators of PMP22 gene transcription in S16 cells; shares compounds with PMP22 txn; S16 Schwann cells Pmp22-F2sN, dual luciferase, 24 h; 22% of 690 active; AID 1508646; Potency, µM (series often up to 57.5 µM), for the others: at the highest dose activity change, negative = inhibition, actives largely listed as inhibitors; active = clear falling dose curves in both reporters; inconclusive = both reporters move, but less clearly or upward; inactive = either reporter flat; the % is the FLuc reporter signal; also: potency is read from the fitted curve at half-maximal effect
PMP22 HiBiT cnf = rat PMP22 protein level modulation, confirmatory; shares compounds with PMP22 txn; S16 Schwann cells Pmp22-HiBiT, luminescence, 48 h; Potency, µM (highest dose often 27.9 µM), for the others: top-dose activity change, negative = inhibition, most hits filed as inhibitors; 95 tested, under 10 active; AID 1508647
Target sequence (P25094 whole entry, looked up): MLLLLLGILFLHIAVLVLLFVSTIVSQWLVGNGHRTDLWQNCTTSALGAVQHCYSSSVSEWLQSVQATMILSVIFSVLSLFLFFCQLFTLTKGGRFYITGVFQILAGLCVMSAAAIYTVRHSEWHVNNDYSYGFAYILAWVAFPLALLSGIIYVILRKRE
Numbers without * were called inactive; i = inactive; ? = inconclusive; / = no result shown. Compounds with a hit are over-represented: about 3.1% of the library has one in this group of screens. Unless noted, calls follow the shape of the dose curve; as a rule, active = well fitted curve in the direction sought with a large enough effect; inconclusive = small, poorly fitted or top-dose-only effect, or another doubt; inactive = no such curve, though single readings can be large; an effect the other way counts as inactive or inconclusive.

SMILES	S16 F2sN tox	p53null 39C kill	SKOV3 invasion	PMP22 txn	p53null 32C kill	pS6 MEF inh	NLuc sat counter	NLuc Km counter	FLuc ctr PMP22	S16 F2sN tox cnf	PMP22 txn cnf	others
CCSc1ncc(Cl)c(C(=O)Nc2c(C(=O)Nc3cccc(C)c3)oc3ccccc23)n1	1%	2%	-14%	-11%	-14%	-3%	/	/	/	/	/
CCC1=Nc2cc(C(=O)NCc3ccc(C)cc3)ccc2Sc2ccc(C)cc21	-8%	6%	-23%	?	43%	-16%	/	/	/	/	/
CCOC(=O)c1c(C)oc2ccc(N(C(=O)Oc3ccccc3)S(=O)(=O)c3ccc(CC)cc3)cc12	-2%	53%	-5%	?	39%	-4%	/	/	/	/	/
O=C(c1cncc(Br)c1)N1CCC(N2CCCC2)CC1	/	/	4%	/	/	/	/	/	/	/	/
Cc1ccc(Cl)cc1NC(=O)c1cnn2c(C(F)F)cc(-c3ccccc3)nc12	15%	-2%	5%	-26%	-5%	-29%	/	/	/	/	/
CNC(=O)CN1CCC(Oc2cc3c(Nc4cccc(Cl)c4F)ncnc3cc2OC)CC1	/	/	-21%	/	/	/	/	/	/	/	/
CNC1CCC(N(Cc2cccc(-c3ccncc3)c2)C(=O)c2sc3ccccc3c2Cl)CC1 (configuration not stated)	/	/	-22%	/	/	/	/	/	/	/	/
CC(C)c1nn(-c2c(Cl)cccc2Cl)c2nc(Cc3ccc(OCCO)cc3)[nH]c(=O)c12	/	/	20%	/	/	/	/	/	/	/	/
Cc1c(Cl)cccc1Nc1nn2c(=O)c3ccc(C(=O)NCCc4ccccc4)cc3nc2s1	?	?	i	10µM*	?	-3%	-15%	?	1%	27µM*	15µM*
COc1cc(Cl)c(NS(=O)(=O)c2ccc(-c3coc(C)n3)cc2)c(OC)c1	-16%	21%	i	13µM*	9%	?	?	?	0%	?	-13%
CCN(CC)CCNC(=O)c1cc(-c2ccc(Br)s2)nc2ccccc12	32µM*	25µM*	10µM*	20µM*	18%	?	-13%	?	-16%	?	17µM*	PMP22 HiBiT cnf=-2%
CCCNC(=O)c1ccc2c(c1)N=C(C)c1c(C)ccc(C)c1S2	3%	?	-6%	0.39µM*	3%	?	-6%	?	0%	16%	?
O=C(Cn1c(-c2cccs2)cc2cc(F)ccc21)NCCCN1CCN(c2ccccc2F)CC1	?	-16%	-19%	?	-7%	?	/	/	/	/	/	PMP22 HiBiT cnf=?
Cc1ccc(CNC(=O)c2ccc(NC(=O)c3nsc4ccccc34)cc2)cc1	2%	-23%	-8%	-16%	-14%	7%	/	/	/	/	/
CC(C)(C)OC(=O)Nc1ccc(-c2cc(C(=O)NCCCCCCC(=O)NO)no2)cc1	/	/	2%	/	/	/	/	/	/	/	/
COc1ccc(CNC(=O)C2CCCN(c3nnc(C)c4c(C)n(-c5ccc(C)cc5)nc34)C2)cc1 (configuration not stated)	?	3%	-29%	17µM*	-1%	-14%	?	?	-4%	?	?
CCOc1ccc(NC(=O)CCCn2c(C)c3cnn(-c4ccccc4)c(=O)c3c2C)cc1	0%	-11%	i	?	4%	-5%	/	/	/	/	/
Cc1ccc(S(=O)(=O)N2CCN(Cc3noc(CCC(=O)N4CCCCC4)n3)CC2)c(C)c1	-22%	-9%	-4%	?	-4%	-11%	0%	3%	3%	-13%	-16%
O=C(CSc1nc2c([nH]c3ccccc32)c(=O)n1-c1cccc(Cl)c1)c1ccccc1	5%	-4%	i	14µM*	3%	-4%	-2%	1%	-3%	-15%	12µM*	PMP22 HiBiT cnf=?
CCC1=Nc2cc(C(=O)NCCCOC)ccc2Sc2ccc(Br)cc21	1%	?	i	1.3µM*	6%	?	-11%	-5%	8%	?	?	PMP22 HiBiT cnf=?
Cc1ccc(CNS(=O)(=O)c2ccc(-c3cnc(C4CC4)o3)cc2)cc1	-25%	8%	i	?	2%	1%	/	/	/	/	/
Fc1ccc(F)c(Nc2c3c(nc4ccc(Cl)cc24)CCC3)c1	-10%	17%	i	19µM*	18%	2%	?	?	3%	-2%	-31%
Cc1nnc(N2CCC(C(=O)N3CCCCC3)CC2)c2nn(-c3ccc(Cl)cc3)c(C)c12	?	-5%	2%	19µM*	27%	-2%	-6%	5%	-2%	-9%	?
O=C(CSc1ncc2c(n1)-c1ccccc1N(Cc1ccc(F)cc1)S2(=O)=O)NCCc1ccccc1	4%	6%	2%	18µM*	-3%	3%	-1%	2%	7%	?	?
